Measurements from ChEMBL document CHEMBL2218924, “A broad activity screen in support of a chemogenomic map for kinase signalling research and drug discovery” (Biochem J, 2013).

Tests used:
[1] = target: T1, Ephrin type-A receptor 3 (Homo sapiens) (UniProt P29320); details: at 10 µM
T1 sequence (whole entry): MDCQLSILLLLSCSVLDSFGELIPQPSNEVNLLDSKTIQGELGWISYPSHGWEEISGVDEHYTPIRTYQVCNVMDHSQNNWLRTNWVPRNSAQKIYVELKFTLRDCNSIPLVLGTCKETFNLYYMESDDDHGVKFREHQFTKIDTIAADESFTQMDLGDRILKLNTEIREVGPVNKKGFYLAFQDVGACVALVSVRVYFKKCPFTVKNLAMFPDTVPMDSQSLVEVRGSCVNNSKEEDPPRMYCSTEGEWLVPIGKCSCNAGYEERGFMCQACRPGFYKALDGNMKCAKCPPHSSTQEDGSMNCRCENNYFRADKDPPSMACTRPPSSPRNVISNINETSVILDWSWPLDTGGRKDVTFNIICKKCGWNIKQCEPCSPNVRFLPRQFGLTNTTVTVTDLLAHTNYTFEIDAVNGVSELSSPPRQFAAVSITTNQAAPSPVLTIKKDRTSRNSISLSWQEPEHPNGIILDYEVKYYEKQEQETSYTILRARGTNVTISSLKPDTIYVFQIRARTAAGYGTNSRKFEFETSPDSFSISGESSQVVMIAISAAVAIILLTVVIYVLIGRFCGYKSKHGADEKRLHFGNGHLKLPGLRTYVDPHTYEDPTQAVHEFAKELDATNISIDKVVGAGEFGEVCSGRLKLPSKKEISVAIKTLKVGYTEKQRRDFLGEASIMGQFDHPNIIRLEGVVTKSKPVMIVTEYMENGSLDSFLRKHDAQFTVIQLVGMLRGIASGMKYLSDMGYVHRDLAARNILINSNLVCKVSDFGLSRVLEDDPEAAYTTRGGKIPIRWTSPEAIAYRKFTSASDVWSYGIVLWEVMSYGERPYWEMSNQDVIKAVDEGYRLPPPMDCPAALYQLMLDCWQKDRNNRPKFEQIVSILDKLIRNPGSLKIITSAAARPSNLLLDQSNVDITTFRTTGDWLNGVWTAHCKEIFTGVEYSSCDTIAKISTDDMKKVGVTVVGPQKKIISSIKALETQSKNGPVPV

[2] = target: Ephrin type-A receptor 4 (Homo sapiens) (UniProt P54764); details: at 1 µM
[3] = target: Ephrin type-A receptor 5 (Homo sapiens) (UniProt P54756); details: at 1 µM
[4] = target: Ephrin type-A receptor 5 (Homo sapiens) (UniProt P54756); details: at 10 µM
[5] = target: Ephrin type-A receptor 7 (Homo sapiens) (UniProt Q15375); details: at 1 µM
[6] = target: Ephrin type-A receptor 7 (Homo sapiens) (UniProt Q15375); details: at 10 µM
[7] = target: T2, Ephrin type-A receptor 8 (Homo sapiens) (UniProt P29322); details: at 1 µM
T2 sequence (whole entry): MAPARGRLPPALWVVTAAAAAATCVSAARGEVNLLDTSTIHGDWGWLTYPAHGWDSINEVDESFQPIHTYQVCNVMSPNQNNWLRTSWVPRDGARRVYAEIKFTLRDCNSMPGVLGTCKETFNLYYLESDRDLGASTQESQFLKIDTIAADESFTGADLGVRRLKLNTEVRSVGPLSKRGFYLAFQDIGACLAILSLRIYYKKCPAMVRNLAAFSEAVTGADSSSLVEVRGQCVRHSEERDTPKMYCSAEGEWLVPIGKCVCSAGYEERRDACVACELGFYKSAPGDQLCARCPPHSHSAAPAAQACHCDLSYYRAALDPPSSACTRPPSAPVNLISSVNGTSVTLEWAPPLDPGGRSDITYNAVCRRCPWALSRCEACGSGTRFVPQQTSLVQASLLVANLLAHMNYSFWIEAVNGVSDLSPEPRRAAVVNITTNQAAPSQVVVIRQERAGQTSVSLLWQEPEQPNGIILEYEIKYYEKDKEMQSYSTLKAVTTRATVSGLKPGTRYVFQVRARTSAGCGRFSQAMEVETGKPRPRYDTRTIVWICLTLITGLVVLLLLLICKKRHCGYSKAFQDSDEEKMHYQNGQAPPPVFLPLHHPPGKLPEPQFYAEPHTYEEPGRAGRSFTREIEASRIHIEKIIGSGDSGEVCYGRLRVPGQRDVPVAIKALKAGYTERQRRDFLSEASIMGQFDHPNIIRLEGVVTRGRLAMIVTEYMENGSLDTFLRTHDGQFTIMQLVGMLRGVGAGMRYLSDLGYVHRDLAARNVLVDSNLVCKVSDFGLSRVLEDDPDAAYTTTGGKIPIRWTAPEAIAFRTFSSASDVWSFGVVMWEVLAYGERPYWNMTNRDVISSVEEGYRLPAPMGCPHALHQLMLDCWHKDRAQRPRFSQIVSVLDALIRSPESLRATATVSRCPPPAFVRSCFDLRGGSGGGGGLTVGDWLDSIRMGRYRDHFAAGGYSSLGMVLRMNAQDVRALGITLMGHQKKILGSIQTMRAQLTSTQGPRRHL

[8] = target: T2, Ephrin type-A receptor 8 (Homo sapiens); details: at 10 µM
[9] = target: T3, Ephrin type-B receptor 1 (Homo sapiens) (UniProt P54762); details: at 1 µM
T3 sequence (whole entry): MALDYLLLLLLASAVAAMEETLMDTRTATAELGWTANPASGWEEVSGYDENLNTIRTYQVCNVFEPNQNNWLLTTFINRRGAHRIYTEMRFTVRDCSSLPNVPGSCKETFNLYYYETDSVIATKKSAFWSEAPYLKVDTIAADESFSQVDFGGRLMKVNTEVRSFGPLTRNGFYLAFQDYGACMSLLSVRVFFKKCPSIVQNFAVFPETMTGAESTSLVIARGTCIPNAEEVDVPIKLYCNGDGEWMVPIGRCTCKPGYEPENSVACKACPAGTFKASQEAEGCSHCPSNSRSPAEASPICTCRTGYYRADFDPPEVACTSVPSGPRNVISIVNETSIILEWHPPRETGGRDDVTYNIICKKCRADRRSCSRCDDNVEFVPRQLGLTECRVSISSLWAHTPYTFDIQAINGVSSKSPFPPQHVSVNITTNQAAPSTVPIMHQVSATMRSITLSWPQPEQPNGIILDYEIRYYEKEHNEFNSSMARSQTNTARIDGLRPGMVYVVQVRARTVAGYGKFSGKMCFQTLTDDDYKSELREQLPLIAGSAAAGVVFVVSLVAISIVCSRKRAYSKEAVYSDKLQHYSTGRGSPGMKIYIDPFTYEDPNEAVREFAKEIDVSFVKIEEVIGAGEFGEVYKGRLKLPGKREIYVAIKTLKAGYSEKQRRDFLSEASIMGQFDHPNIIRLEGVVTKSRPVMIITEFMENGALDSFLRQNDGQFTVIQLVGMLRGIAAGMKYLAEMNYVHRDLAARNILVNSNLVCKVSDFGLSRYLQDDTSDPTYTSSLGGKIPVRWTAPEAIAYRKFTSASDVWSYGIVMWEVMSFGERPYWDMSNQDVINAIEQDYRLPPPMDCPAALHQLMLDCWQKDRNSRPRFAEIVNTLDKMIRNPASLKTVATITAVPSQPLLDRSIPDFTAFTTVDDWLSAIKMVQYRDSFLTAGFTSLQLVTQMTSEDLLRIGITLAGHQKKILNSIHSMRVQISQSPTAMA

[10] = target: T3, Ephrin type-B receptor 1 (Homo sapiens); details: at 10 µM
[11] = target: T4, Ephrin type-B receptor 3 (Homo sapiens) (UniProt P54753); details: at 10 µM
T4 sequence (whole entry): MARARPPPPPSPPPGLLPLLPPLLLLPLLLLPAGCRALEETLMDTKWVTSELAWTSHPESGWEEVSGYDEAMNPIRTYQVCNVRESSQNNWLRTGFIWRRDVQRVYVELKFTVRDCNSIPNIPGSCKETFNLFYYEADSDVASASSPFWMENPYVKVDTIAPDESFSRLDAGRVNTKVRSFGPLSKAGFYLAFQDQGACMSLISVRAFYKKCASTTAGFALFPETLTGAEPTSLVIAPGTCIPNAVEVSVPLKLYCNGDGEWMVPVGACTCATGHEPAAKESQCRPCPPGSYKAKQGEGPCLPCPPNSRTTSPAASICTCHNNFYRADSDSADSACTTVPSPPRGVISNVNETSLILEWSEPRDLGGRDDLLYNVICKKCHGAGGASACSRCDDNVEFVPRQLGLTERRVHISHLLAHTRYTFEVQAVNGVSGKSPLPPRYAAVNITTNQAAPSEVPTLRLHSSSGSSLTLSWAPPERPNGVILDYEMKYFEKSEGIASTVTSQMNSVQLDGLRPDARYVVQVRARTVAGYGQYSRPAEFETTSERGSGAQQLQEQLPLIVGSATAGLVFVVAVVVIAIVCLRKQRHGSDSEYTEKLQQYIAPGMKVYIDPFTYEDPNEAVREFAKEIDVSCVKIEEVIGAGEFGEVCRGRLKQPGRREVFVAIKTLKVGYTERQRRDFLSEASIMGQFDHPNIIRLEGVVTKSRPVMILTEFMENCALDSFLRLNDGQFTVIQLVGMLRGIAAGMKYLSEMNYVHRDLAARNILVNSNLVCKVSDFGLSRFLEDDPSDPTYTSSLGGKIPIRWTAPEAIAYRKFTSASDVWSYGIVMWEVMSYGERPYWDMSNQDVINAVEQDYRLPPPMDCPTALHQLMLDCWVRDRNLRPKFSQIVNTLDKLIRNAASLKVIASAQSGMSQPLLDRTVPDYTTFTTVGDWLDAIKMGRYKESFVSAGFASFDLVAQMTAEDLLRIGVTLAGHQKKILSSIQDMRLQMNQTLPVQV

[12] = target: T5, Ephrin type-B receptor 4 (Homo sapiens) (UniProt P54760); details: at 1 µM
T5 sequence (whole entry): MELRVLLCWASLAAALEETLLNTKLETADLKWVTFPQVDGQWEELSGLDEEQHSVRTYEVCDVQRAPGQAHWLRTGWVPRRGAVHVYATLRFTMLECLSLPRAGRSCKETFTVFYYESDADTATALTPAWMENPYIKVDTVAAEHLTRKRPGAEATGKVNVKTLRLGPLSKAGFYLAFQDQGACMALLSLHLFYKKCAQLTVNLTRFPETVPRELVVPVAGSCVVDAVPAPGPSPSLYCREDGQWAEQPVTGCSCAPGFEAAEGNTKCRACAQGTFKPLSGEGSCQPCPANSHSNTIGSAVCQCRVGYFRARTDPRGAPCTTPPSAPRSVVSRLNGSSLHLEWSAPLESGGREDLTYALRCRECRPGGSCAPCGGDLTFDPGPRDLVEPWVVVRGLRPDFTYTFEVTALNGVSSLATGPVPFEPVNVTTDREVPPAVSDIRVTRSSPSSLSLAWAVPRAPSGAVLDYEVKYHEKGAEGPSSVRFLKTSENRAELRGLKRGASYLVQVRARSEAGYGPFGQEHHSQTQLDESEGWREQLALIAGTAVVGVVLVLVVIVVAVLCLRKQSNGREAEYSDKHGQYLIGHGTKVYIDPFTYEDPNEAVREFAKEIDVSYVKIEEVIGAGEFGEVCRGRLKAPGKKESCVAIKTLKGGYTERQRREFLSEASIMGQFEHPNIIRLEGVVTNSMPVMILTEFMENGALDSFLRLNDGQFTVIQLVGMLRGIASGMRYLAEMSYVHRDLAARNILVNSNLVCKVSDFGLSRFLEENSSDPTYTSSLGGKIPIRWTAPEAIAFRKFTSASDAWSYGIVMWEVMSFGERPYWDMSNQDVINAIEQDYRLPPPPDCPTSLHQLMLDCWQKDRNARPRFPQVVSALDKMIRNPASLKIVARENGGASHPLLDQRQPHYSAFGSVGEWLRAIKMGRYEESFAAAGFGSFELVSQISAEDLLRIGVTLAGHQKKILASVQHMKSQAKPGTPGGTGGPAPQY

[13] = target: T5, Ephrin type-B receptor 4 (Homo sapiens); details: at 10 µM
[14] = target: Receptor tyrosine-protein kinase erbB-4 (Homo sapiens) (UniProt Q15303); details: at 1 µM
[15] = target: Receptor tyrosine-protein kinase erbB-4 (Homo sapiens) (UniProt Q15303); details: at 10 µM
[16] = target: Focal adhesion kinase 1 (Homo sapiens) (UniProt Q05397); details: at 1 µM
[17] = target: T6, Ephrin type-B receptor 2 (Homo sapiens) (UniProt P29323); details: at 10 µM
T6 sequence (whole entry): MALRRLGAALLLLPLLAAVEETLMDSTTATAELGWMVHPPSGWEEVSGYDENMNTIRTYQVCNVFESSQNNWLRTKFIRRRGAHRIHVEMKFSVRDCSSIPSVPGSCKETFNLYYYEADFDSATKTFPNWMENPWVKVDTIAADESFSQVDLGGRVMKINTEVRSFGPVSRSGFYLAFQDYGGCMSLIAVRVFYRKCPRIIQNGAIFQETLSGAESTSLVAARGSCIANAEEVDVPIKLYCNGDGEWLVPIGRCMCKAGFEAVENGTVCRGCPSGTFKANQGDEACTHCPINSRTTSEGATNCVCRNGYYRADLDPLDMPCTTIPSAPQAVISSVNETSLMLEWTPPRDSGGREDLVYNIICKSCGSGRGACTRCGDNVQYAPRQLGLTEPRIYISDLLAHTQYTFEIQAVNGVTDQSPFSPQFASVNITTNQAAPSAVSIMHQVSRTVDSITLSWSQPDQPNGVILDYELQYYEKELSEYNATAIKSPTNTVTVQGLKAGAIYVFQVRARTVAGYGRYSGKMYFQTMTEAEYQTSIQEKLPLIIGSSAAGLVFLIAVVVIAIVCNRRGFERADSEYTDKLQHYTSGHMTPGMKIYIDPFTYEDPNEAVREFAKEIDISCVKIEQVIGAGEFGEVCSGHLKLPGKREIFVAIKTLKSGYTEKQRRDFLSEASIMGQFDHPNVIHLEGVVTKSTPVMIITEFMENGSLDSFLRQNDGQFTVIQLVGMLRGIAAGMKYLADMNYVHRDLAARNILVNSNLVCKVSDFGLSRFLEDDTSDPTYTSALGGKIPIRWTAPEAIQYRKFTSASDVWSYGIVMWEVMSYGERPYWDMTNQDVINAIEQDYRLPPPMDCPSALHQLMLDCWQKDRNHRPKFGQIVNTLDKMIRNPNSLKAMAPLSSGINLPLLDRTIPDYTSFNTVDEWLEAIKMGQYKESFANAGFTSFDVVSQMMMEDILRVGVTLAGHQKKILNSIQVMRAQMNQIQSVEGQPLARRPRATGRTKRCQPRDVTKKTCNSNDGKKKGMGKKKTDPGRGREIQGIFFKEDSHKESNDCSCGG

Chain of Ephrin type-A receptor 7 (Homo sapiens) (Q15375 28-998 limits assumed): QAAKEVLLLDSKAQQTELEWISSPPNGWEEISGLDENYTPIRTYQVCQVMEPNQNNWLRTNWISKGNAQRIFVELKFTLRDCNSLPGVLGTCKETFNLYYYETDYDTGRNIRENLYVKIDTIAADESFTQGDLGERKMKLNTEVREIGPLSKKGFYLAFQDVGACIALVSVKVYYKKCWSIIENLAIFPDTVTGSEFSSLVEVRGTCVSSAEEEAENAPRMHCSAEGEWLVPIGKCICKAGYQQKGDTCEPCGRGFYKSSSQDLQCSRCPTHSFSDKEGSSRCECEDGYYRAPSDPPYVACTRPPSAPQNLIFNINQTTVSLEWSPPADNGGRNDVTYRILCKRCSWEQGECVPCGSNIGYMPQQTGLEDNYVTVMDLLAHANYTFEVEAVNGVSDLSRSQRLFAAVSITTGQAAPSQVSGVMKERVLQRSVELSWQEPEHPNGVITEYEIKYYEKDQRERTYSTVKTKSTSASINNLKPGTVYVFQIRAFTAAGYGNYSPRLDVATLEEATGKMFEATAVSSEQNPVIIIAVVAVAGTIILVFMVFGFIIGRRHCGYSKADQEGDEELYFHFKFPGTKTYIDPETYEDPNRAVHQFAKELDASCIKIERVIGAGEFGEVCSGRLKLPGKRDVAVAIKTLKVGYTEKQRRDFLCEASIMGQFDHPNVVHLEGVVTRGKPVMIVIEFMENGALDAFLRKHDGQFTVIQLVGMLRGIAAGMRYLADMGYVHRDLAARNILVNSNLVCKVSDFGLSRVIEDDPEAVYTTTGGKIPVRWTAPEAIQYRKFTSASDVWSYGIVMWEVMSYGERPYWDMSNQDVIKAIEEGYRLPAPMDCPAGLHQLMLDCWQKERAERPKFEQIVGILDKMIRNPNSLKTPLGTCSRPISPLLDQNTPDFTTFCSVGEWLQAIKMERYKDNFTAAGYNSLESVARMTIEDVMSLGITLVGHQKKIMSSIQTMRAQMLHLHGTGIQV
Chain of Ephrin type-A receptor 5 (Homo sapiens) (P54756 whole entry): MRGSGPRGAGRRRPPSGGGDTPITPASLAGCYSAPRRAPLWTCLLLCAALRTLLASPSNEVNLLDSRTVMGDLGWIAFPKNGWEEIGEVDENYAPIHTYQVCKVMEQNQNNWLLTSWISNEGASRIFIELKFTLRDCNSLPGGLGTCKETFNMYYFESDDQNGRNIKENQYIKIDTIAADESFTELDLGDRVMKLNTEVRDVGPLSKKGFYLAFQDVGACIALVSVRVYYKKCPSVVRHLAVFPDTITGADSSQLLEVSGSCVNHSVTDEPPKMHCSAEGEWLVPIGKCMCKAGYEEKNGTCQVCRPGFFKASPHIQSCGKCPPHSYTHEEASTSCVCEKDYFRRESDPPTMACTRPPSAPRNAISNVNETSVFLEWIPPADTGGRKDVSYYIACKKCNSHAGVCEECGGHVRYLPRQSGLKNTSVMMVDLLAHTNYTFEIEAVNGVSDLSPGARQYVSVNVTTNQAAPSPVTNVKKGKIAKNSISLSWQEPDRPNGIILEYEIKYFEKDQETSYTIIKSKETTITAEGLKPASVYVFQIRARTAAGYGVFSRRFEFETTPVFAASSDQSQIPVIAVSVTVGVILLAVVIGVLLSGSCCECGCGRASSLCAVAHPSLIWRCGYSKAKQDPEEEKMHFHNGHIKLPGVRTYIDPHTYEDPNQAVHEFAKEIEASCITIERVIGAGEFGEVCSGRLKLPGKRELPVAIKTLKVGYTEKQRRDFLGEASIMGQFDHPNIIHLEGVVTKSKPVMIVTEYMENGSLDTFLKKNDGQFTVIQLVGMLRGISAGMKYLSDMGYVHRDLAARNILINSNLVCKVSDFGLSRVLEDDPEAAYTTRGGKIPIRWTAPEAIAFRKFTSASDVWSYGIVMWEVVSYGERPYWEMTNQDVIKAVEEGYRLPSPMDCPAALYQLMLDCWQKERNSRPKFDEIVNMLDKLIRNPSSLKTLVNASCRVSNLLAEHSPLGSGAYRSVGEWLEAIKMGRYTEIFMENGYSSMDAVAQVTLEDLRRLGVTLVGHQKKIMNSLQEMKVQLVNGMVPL
Chain of Receptor tyrosine-protein kinase erbB-4 (Homo sapiens) (Q15303 whole entry): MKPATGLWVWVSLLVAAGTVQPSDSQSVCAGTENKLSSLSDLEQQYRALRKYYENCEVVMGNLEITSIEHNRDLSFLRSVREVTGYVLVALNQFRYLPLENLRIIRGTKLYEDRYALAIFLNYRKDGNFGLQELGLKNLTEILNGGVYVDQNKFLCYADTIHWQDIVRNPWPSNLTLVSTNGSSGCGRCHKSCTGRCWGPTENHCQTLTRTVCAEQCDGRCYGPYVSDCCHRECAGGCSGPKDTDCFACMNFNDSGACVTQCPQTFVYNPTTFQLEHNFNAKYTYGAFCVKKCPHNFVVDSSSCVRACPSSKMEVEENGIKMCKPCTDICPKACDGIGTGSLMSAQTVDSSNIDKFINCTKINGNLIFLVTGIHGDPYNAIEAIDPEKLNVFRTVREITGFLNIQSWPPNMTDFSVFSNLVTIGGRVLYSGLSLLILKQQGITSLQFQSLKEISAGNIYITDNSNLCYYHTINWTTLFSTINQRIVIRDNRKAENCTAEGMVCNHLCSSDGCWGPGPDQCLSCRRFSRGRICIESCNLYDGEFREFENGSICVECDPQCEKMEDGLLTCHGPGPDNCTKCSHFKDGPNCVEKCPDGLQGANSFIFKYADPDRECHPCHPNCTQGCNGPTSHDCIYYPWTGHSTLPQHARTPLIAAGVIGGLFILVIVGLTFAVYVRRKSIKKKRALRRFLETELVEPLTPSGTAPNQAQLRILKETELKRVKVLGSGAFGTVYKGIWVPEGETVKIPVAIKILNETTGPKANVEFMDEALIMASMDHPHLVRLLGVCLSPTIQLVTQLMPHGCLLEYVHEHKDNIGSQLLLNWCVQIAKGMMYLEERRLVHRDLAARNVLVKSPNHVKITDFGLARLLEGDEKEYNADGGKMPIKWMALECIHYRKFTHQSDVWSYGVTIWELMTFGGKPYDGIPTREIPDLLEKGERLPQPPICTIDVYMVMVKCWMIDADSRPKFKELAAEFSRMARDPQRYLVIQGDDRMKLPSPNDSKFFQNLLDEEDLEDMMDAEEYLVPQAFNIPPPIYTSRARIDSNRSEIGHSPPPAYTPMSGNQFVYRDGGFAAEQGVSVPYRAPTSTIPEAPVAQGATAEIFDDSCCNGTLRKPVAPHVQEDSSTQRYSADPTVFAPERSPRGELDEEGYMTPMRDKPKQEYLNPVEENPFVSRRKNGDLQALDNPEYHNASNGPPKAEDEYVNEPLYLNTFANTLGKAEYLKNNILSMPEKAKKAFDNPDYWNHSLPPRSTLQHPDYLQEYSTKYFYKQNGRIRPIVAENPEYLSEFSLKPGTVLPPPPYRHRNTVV
Chain of Focal adhesion kinase 1 (Homo sapiens) (Q05397 2-1052 limits assumed): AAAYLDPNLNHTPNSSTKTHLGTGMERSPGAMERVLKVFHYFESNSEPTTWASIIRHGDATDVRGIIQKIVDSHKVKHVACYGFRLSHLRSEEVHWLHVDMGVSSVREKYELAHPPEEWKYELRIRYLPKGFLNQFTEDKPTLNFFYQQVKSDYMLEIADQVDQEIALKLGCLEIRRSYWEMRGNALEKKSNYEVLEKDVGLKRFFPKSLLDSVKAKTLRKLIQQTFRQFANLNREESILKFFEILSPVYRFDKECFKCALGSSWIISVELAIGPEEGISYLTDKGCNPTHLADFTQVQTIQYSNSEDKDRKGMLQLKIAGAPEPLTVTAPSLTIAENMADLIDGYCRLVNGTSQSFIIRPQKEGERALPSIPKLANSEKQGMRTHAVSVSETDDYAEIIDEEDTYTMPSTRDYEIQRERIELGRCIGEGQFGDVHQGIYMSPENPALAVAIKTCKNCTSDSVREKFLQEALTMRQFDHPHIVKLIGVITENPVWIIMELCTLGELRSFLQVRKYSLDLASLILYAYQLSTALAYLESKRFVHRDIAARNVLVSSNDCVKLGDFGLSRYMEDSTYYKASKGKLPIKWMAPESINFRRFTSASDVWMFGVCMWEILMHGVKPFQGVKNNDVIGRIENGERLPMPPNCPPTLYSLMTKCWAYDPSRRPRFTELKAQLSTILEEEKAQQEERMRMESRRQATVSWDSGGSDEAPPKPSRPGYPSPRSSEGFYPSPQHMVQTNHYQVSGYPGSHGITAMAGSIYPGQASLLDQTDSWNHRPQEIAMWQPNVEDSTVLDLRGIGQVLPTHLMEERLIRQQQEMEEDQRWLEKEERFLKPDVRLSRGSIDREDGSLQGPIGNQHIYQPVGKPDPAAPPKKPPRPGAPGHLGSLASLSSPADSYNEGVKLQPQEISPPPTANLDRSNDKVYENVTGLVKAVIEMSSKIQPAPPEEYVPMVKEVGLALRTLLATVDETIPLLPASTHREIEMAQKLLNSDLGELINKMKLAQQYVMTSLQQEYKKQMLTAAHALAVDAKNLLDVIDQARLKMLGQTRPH

Structure (SMILES)	residual activity [1]	residual activity [2]	residual activity [3]	residual activity [4]	residual activity [5]	residual activity [6]	residual activity [7]	residual activity [8]	residual activity [9]	residual activity [10]	residual activity [11]	residual activity [12]	residual activity [13]	residual activity [14]	residual activity [15]	residual activity [16]	residual activity [17]
CC(C)c1nn(-c2c(Cl)cccc2Cl)c2nc(Cc3ccc(OCCO)cc3)[nH]c(=O)c12	85%	121%	106%	106%	97%	88%	94%	89%	90%	84%	108%	86%	76%	103%	91%	109%	
Fc1ccc(-c2nc3n(c2-c2ccncc2)CCS3)cc1	90%			89%	99%	84%	97%	70%									91%
